A word on the Inhibition: it is the relative decrease from the control value, in per cent.

Results with a measured potency or affinity are listed apart.

Here are results for 12 compounds from ChEMBL document CHEMBL4513146, “CO-ADD screening of Karazin Kharkiv National University (Ukraine) compounds”.

One assay relates to Staphylococcus aureus. The following applies: Concentration 32 ug.mL-1;; ASSAY_TEST Inhibition of Bacterial Growth; detection method Absorption (OD600); MEDIA CAMHB; plate type 384well; NBS; CORNING #3640; time 18 hr.
Another assay deals with Escherichia coli. Conditions: Concentration 32 ug.mL-1;; ASSAY_TEST Inhibition of Bacterial Growth; detection method Absorption (OD600); MEDIA CAMHB; plate type 384well; NBS; CORNING #3640; time 18 hr.

Consider `Cc1cccc(NC(=O)Cn2nc3c(Sc4ccccc4)nccn3c2=O)c1`, for which the Inhibition in the assay with Staphylococcus aureus is -16.15%; with Escherichia coli, -1.95%.
Regarding `COc1cccc(CNC(=O)CSc2nnc3c4cc(-c5ccc(C)cc5)nn4ccn23)c1`, the figures for the Inhibition in the assay on Staphylococcus aureus and in the assay on Escherichia coli were -18.93% and -18.15%, respectively.
On to `CCc1nnc2ccc(S(=O)(=O)N(Cc3cccc(OC)c3)c3cccc(F)c3)cn12`, for which the Inhibition in the assay on Staphylococcus aureus is listed as -0.28%; in the assay with Escherichia coli, -5.95%.
Take `CCOc1ccc(-n2ccn3c(SC(C)C(=O)Nc4ccc5c(c4)OCCO5)nnc3c2=O)cc1` (centres undefined): the Inhibition is listed as 14.02% in the assay with Staphylococcus aureus and 0.39% in the assay on Escherichia coli.
The corresponding values for `Cc1ccc(C)c(-c2cc3c4nnc(SCC(=O)Nc5cccc(Br)c5)n4ccn3n2)c1` are 0.42% and -9.35%.
For `CCC(C)NC(=O)c1ccc2c(=O)n(CCC(C)C)c3nn(CC#N)c(=O)n3c2c1` (centres undefined), the values for the Inhibition in the assay on Staphylococcus aureus and in the assay with Escherichia coli were 11.05% and -1.24%, respectively.
In the case of `Cc1ccccc1Nc1cc(C)n2c(=O)n(CCOc3ccc(F)cc3)nc2n1`, the Inhibition is recorded as 13.1% in the assay with Staphylococcus aureus and -3.45% with Escherichia coli.
As for `O=C(Cn1nc2c(N3CCOCC3)nccn2c1=O)Nc1ccc(Cl)cc1F`, the results for the Inhibition in the assay on Staphylococcus aureus and with Escherichia coli were 8.72% and 5.15%, respectively.
The corresponding values for `CC(=O)c1ccc(NC(=O)Cn2nc3c(SC4CCCCC4)nccn3c2=O)cc1` are 3.51% and -2.6%.
With `O=C(CSc1nnc2c3cc(-c4ccc(F)cc4)nn3ccn12)NCc1ccc(Cl)cc1`, the results for the Inhibition with Staphylococcus aureus and in the assay on Escherichia coli were -3.32% and -11.03%, respectively.
The corresponding values for `COc1ccc(CNC(=O)CCc2nnc3c(N4CCCCC4)nc4ccccc4n23)cc1OC` are 16.6% and 2.89%.
For `CCc1nnc2c(S(=O)(=O)N(Cc3cc(F)cc(F)c3)c3ccccc3)cccn12`, the Inhibition in the assay on Staphylococcus aureus is on record as 7.38%; in the assay with Escherichia coli, -4.8%.
